PubChem BioAssay
Records with an inconclusive call do not appear. Active and inactive are the calls of the source. Cut-off read from the data, not from the text of the source, unless noted: active = inhibition above about 80%; inactive = the rest.

Legend:
[1] = growth inhibition of DIPG glioma cells, dose response, cell-based, SU-DIPG-XIII, MIPE5.0, CellTiter-Glo, qHTS (AID 1347064; cut-off not given, nearly all actives have AC50 up to about 23 µM;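 for AC50: cells exposed to compound for 48 hours before the viability read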); details: SU-DIPG-XIII viability, CellTiter-Glo ATP luminescence
[2] = SU-DIPG-XXV glioma cell viability, MIPE5.0 library, qHTS (AID 1347068; cut-off not given, nearly all actives have IC50 up to about 30 µM)
[3] = LFS_MB_P medulloblastoma growth inhibition, cell-based, chromothripsis tumors, cisplatin or BGB combos (AID 1671449); details: LFS_MB_P medulloblastoma cells;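 note: cells exposed for 96 hours; 0% = vehicle DMSO and 100% = killing by high DMSO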
[4] = HDN33 neuroblastoma growth inhibition, cell-based, chromothripsis tumors, cisplatin or BGB combos (AID 1671450); details: HDN33 neuroblastoma cells, stronger effect = higher value;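 note: cells exposed to compound for four days; 0% = vehicle DMSO and 100% = cell killing by high DMSO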
[5] = ICB984 medulloblastoma cell growth inhibition, synergistic combos for chromothripsis tumors, cisplatin or BGB combos (AID 1671451; call rule not given here;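 note: cells exposed for 96 hours before readout; 0% = vehicle DMSO and 100% = killing by high DMSO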); details: ICB984 medulloblastoma cells, drug combinations, stronger effect = higher value
[6] = LFS_MB_1R medulloblastoma cell growth inhibition, synergistic combos for chromothripsis tumors, cisplatin or BGB combos (AID 1671452); details: LFS_MB_1R medulloblastoma cells, stronger effect = higher value;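 note: cells exposed for 96 hours before readout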
[7] = HTB85 osteosarcoma cell growth inhibition, synergistic combos for chromothripsis tumors, BGB or cisplatin IC20 combos (AID 1671453); details: HTB85 osteosarcoma cells, drug combinations, stronger effect = higher value;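 note: cells exposed for 96 hours before readout; 0% = vehicle DMSO and 100% = high DMSO killing control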
[8] = CRL2098 osteosarcoma cell growth inhibition, synergistic combos for chromothripsis tumors, BGB or cisplatin IC20 combos (AID 1671454); details: CRL2098 osteosarcoma cells, drug combinations, stronger effect = higher value;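 note: cells exposed for 96 h before readout; 0% = vehicle DMSO and 100% = killing by high DMSO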
[9] = HD-MB03 medulloblastoma cell growth inhibition, synergistic combos for chromothripsis tumors, BGB or cisplatin IC20 combos (AID 1671455; in the data active = inhibition above about 83%;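 note: 0% = vehicle DMSO and 100% = high DMSO as cytotoxic control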); details: HD-MB03 medulloblastoma cells, stronger effect = higher value
[10] = UWB1.289 ovarian carcinoma cell growth inhibition, synergistic combos for chromothripsis tumors, BGB or cisplatin combos (AID 1671456); details: UWB1.289 ovarian carcinoma cells, stronger effect = higher value;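 note: cells exposed to compound for four days; 0% = vehicle DMSO and 100% = killing by high DMSO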
[11] = LFS_MB_2R medulloblastoma cell growth inhibition, synergistic combos for chromothripsis tumors, cisplatin combos (AID 1671457); details: LFS_MB_2R medulloblastoma cells, stronger effect = higher value;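 note: cells exposed to compound for four days before readout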
[12] = MDA-MB-436 breast carcinoma cell growth inhibition, synergistic combos for chromothripsis tumors, BGB or cisplatin combos (AID 1671458; call rule not given here;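 note: cells exposed for 96 hours; 0% = vehicle DMSO and 100% = killing by high DMSO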); details: MDA-MB-436 breast carcinoma growth inhibition, drug combinations, stronger effect = higher value
[13] = UWB1.289_BRCA1 ovarian cancer growth, cell-based, BGB or cisplatin combinations (AID 1671459); details: UWB1.289 BRCA1 ovarian carcinoma, drug combinations, stronger effect = higher value
[14] = human astrocyte viability loss, single and combined drugs, cytotoxicity control for chromothriptic childhood tumor combination screen, cell-based, BGB or cisplatin IC20 combos (AID 1671460); details: Human astrocytes, drug combinations, stronger effect = higher value;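 note: cells exposed to compounds for 96 hours before viability readout; 0% = vehicle and 100% = killing control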
[15] = growth inhibition of BT084 medulloblastoma cells, cell-based, ICGC_MB145, cisplatin and BGB IC40 combos (AID 1671461); details: drug combinations, stronger effect = higher value;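 note: cells exposed to drugs for 96 hours; 0% = vehicle DMSO and 100% = high DMSO full killing control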
[16] = growth inhibition of RCMB18 medulloblastoma cells, cell-based, cisplatin and BGB IC40 combos (AID 1671462); details: stronger effect = higher value;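 note: cells exposed to compound for four days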
[17] = growth inhibition of CRL1545 osteosarcoma cells, cell-based, cisplatin and BGB IC20 combos (AID 1671464); details: stronger effect = higher value;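 note: cells exposed to compound for 96 hours before readout; 0% = vehicle DMSO and 100% = high DMSO killing control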
[18] = viability loss in pontine glioma line – cell-based, SU-DIPG-XXV, MIPE5.0, CellTiter-Glo, qHTS, dose response (AID 1347065; cut-off not given, nearly all actives have AC50 up to about 26 µM;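 note: cells exposed to compound for 48 hours before ATP readout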); details: CellTiter-Glo ATP luminescence
[19] = JHH-DIPG-1 glioma cell viability, MIPE5.0 library, CellTiter-Glo luminescence, qHTS (AID 1347067; cut-off not given, nearly all actives have AC50 up to about 26 µM;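 note: cells exposed to compound for 48 hours before readout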); details: JHH-DIPG-1 glioma viability, CellTiter-Glo ATP luminescence
[20] = sensitizers of A549 cells to miR-34 induction, primary screen, imaging, A549 dox-inducible miR-34, nuclei and caspase counts (AID 1347080;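 active = compounds whose cell count with miR-34 switched on is under 0.7 times the count with it off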); details: A549 miR-34 inducible, Hoechst nuclei count, 48 h
[21] = survival rescue of mitochondrial mutant cells in low glucose, primary screen, MELAS cybrids, Rieske KO mouse fibroblasts, CellTiter-Glo (AID 1508586;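 active = mean z-score across replicates of 1.96 or higher in either the MELAS or the Rieske mutant cell line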;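 note: z relative to plate mean and SD of compound and empty wells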)
[22] = SU-DIPG-VI glioma cell viability, MIPE4.0 library, CellTiter-Glo luminescence, qHTS (AID 1347066; cut-off not given, nearly all actives have AC50 up to about 30 µM;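 note: cells exposed to compound for 48 hours before readout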); details: CellTiter-Glo ATP luminescence
[23] = modifiers of HSF1 nuclear foci, imaging, Selleck Cancer Library (AID 1347162; in the data active = plate-normalised HSF1 focus index below about 0.46); details: human cells, at 10 µM; SSMD: measured here: HSF1 foci SSMD mean; cell count: measured here: cell number; plate-normalised HSF1 focus index: stronger effect = lower value
[24] = measured here: combination with BGB IC40, at 0.05 µM
[25] = measured here: with BGB IC20 combination, at 0.5 µM
[26] = measured here: with cisplatin IC20 combination, at 0.5 µM
[27] = measured here: combination with cisplatin, at 0.5 µM
[28] = measured here: combination with cisplatin, at 5 µM

O=c1[nH]c([C@@H]2CCCN2)nc2c1oc1ccc(Cl)cc12
AC50 [1]: 20.9 µM (active)
outcome [2]: inactive
inhibition ([3]; at 0.5 µM, stronger effect = higher value): -0.05% (inactive)
inhibition ([3]; measured here: combination with BGB IC20, at 0.005 µM): -31.4%
inhibition ([3]; measured here: combination with BGB IC40, at 0.005 µM): 94.4%
inhibition [3, 24]: -14%
inhibition ([3]; measured here: combination with cisplatin, at 0.5 µM, stronger effect = higher value): 64.5%
inhibition ([3]; measured here: combination with cisplatin, at 5 µM, stronger effect = higher value): -16.4%
inhibition ([4]; BGB combo, at 5 µM): 1.11%
inhibition ([4]; at 0.5 µM): -21.3% (inactive)
inhibition ([4]; cisplatin combo, at 5 µM): -6.62%
inhibition [4, 25]: -15.4%
inhibition [4, 26]: -18.8%
inhibition ([4]; single agent, at 5 µM): 3.38%
inhibition ([5]; BGB IC20 combo, at 0.005 µM): -39.5%
inhibition ([5]; BGB IC40 combo, at 0.005 µM): -26.9%
inhibition ([5]; BGB IC40 combo, at 0.05 µM): -16.5%
inhibition ([5]; at 0.5 µM): -16.4% (inactive)
inhibition ([5]; cisplatin combo, at 0.05 µM): -22.5%
inhibition ([5]; cisplatin combo, at 0.5 µM): -15.6%
inhibition ([5]; cisplatin combo, at 5 µM): 4.34%
inhibition ([5]; measured here: 5 uM single agent, at 5 µM): -19.5%
inhibition ([6]; at 0.5 µM): -31% (inactive)
inhibition [6, 24]: -29.1%
inhibition [6, 27]: -68.3%
inhibition [6, 28]: -10.2%
inhibition ([7]; at 0.5 µM): -12.9% (inactive)
inhibition ([7]; measured here: with BGB IC20, at 0.5 µM): -9.31%
inhibition ([7]; measured here: with BGB IC20, at 5 µM): -19.7%
inhibition ([7]; measured here: with cisplatin IC20, at 0.5 µM): -5.61%
inhibition ([7]; measured here: with cisplatin IC20, at 5 µM): -2.34%
inhibition ([7]; single agent, at 5 µM): -2.45%
inhibition ([8]; at 0.5 µM): -86.2% (inactive)
inhibition ([8]; measured here: combination with BGB at IC20, at 0.5 µM): -77.4%
inhibition ([8]; measured here: combination with cisplatin at IC20, at 0.5 µM): -117%
inhibition ([9]; at 0.5 µM): -12.2% (inactive)
inhibition ([9]; measured here: combo with BGB at IC20, at 0.5 µM): -2.56%
inhibition ([9]; measured here: combo with cisplatin at IC20, at 0.5 µM): -27.5%
inhibition ([10]; at 0.5 µM): -17.8% (inactive)
inhibition ([10]; measured here: inhibition with BGB combination, at 0.05 µM): -12.3%
inhibition ([10]; measured here: inhibition with cisplatin combination, at 0.05 µM): -25.4%
inhibition ([11]; at 0.5 µM): -16% (inactive)
inhibition [11, 27]: -22.2%
inhibition [11, 28]: -24.3%
inhibition ([12]; at 0.5 µM): -35% (inactive)
inhibition ([12]; measured here: BGB combination, at 0.5 µM): -39.6%
inhibition ([12]; measured here: BGB combination, at 5 µM): -62.1%
inhibition ([12]; measured here: cisplatin combination, at 0.5 µM): -52.2%
inhibition ([12]; measured here: cisplatin combination, at 5 µM): -71.9%
inhibition ([13]; BGB combination, concentration series, at 5 µM): -4.02%
inhibition ([13]; at 0.5 µM): -15.4% (inactive)
inhibition ([13]; cisplatin combination, concentration series, at 5 µM): -5.14%
inhibition ([14]; at 0.5 µM): 1.64% (inactive)
inhibition ([14]; measured here: combo with BGB IC20, at 0.5 µM): 11.1%
inhibition ([14]; measured here: combo with cisplatin IC20, at 0.5 µM): -0.305%
inhibition ([15]; at 0.5 µM): 18.2% (inactive)
inhibition ([15]; cisplatin combination, at 0.5 µM): 0.765%
inhibition ([15]; cisplatin combination, at 5 µM): -129%
inhibition ([15]; measured here: BGB IC40 combination 0.05 uM, at 0.05 µM): -10.1%
inhibition ([15]; single agent, at 5 µM): 7.55%
inhibition ([16]; at 0.5 µM): -15.8% (inactive)
inhibition ([16]; cisplatin combo, at 5 µM): -8.27%
inhibition ([16]; measured here: BGB IC40 combination, at 0.05 µM): 3.23%
inhibition [16, 27]: -15.3%
inhibition ([16]; single agent, at 5 µM): -12.8%
inhibition ([17]; at 0.5 µM): -44.6% (inactive)
inhibition [17, 25]: -65.7%
inhibition [17, 26]: -36.2%
inhibition ([17]; single agent, at 0.05 µM): -56%
inhibition ([17]; single agent, at 5 µM): -51.5%

Nc1ncnc2c1c(COc1cccc(Cl)c1)nn2C1CCOCC1
outcome [1]: inactive
outcome [2]: inactive

O=C(c1c(F)ccc(NS(=O)(=O)N2CC[C@@H](F)C2)c1F)c1c[nH]c2ncc(-c3cnc(C4CC4)nc3)cc12
AC50 [18]: 10.5 µM (active)

Cc1nn(C)c2c1C(c1ccc(C(F)(F)F)cc1)C(C#N)=C(N)O2 (configuration not stated)
outcome [1]: inactive
outcome [2]: inactive

Nc1nccc(-c2c(-c3ccc(F)cc3)ncn2C2CCCCC2)n1
outcome [1]: inactive
outcome [19]: inactive
outcome [2]: inactive

CN(C)CCNC(=O)NC[C@H]1CC[C@@H]2[C@H](O1)c1cc(C(F)(F)F)ccc1N[C@H]2c1ccccc1
AC50 [18]: 0.186 µM (active)

FC(F)(F)c1ccc(CNc2ccc(Cc3c[nH]c4ncc(Cl)cc34)cn2)cn1
outcome [1]: inactive
outcome [19]: inactive
outcome [2]: inactive

O=C(NCCCNc1nc(Nc2cccc(CN3CCOCC3)c2)ncc1C1CC1)C1CCC1
AC50 [18]: 7.42 µM (active)

C#Cc1cccc(Nc2ncnc3cc4c(cc23)OCCOCCOCCO4)c1
outcome [1]: inactive
fold change ([20]; stronger effect = lower value, cell number ratio, induced over uninduced): 1.01 (inactive)
fold change ([20]; measured here: relative caspase fold change +Dox/-Dox): 0.44
cell count ([20]; measured here: total cells with miR-34 induction, stronger effect = lower value): 7300
cell count ([20]; measured here: total cells without miR-34 induction): 7200
z-score ([21]; MELAS cybrid survival, CellTiter-Glo 48 h, stronger effect = higher value): 0.219 (inactive)
z-score ([21]; Rieske KO mouse fibroblast survival, CellTiter-Glo 72 h): 0.164

CC1(C)CC[C@]2(C(=O)O)CC[C@]3(C)C(=CC[C@@H]4[C@@]5(C)C[C@@H](O)[C@H](O)C(C)(C)[C@@H]5CC[C@]43C)[C@@H]2C1
AC50 [18]: 20.9 µM (active)

CN1CCC(COc2cnc(-c3cccc(Cn4nc(-c5cccc(C#N)c5)ccc4=O)c3)nc2)CC1
AC50 [18]: 26.3 µM (active)
outcome [22]: inactive
AC50 [19]: 29.5 µM (active)

NC(=O)c1cnc2[nH]ccc2c1NC1C2CC3C[C@H]1CC(O)(C3)C2 (some centres not stated)
AC50 [18]: 9.34 µM (active)

Cc1cc(/C=c2/sc3nc4ccccc4n3c2=O)c(C)n1-c1ccccc1
AC50 [18]: 20.9 µM (active)
outcome [22]: inactive
outcome [19]: inactive
outcome [2]: inactive
SSMD [23]: 3.08
cell count [23]: 7030
plate-normalised HSF1 focus index [23]: 1.18 (inactive)
